{"source": "PubChem BioAssay (Tox21)", "note": "Inconclusive results are not listed. Unmarked numbers belong to inactive results. Calls of active or inactive are those of the source. Calls come from the whole dose curve. % is set by controls: 0 for no effect and ±100 for the full control effect."}
{"test": "qHTS assay to identify small molecule agonists or antagonists of the thyroid stimulating hormone receptor (TSHR) signaling pathway - wild type cell line counter screen (AID 1259384)", "settings": "HEK293 wild type, cAMP HTRF counter-screen, hits give high values; series mostly up to 92.4 µM", "description": "U.S. Tox21 Program National Center for Advancing Translational Sciences [NCATS] NIH Chemical Genomics Center [NCGC] U.S. Environmental Protection Agency [EPA] National Institutes of Environmental Health Sciences [NIEHS] National Toxicology Program [NTP] U.S. Food and Drug Administration [FDA] Tox21 Assay Overview: TSHR is the receptor for thyrotropin (thyroid stimulating hormone or TSH), a member of the glycoprotein hormone family. TSH is released by the anterior pituitary gland and is the main regulator of thyroid gland growth and development. Upon binding circulating thyrotropin, a G-protein signal cascade activates adenylyl cyclase and […] cAMP concentration is increased. cAMP is a key second messenger involved extensively in cellular signal transduction pathways associated with the majority of G-protein coupled receptors (GPCRs). The activation of these GPCRs by neurotransmitters, lipids, nucleotides, peptides and hormones results in the activation or the inhibition of plasma membrane-bound adenylate cyclase through heterotrimeric G-proteins. A cell-based TSHR-Hek293 assay can be used to identify TSHR agonists. To eliminate the false positive compounds identified from screening a cell-based TSHR-Hek293 cell line, cAMP assay in a wild type Hek293 cells was used as a counter screening.\nTox21 Assay Protocol Summary: Hek293 cells (wild type) were dispensed at 800 cells/4 uL/well in 1536-well white plates using a Multidrop dispenser. After the assay plates were incubated at a 37 C/5% CO2 incubator for 18 hrs, 23 nL of compounds dissolved in DMSO, positive controls or DMSO only was transferred to the assay plate by a pin tool, followed by 1 ul medium containing Ro20-1724. After 30 min of incubation at room temperature, 2.5 ul/well of cAMP-d2 and 2.5 ul/well of anti-cAMP-cryptate were added respectively into the assay plates using a Flying Reagent Dispenser. The plates were incubated at room temperature for 1 hr. The fluorescence intensity in the plates was measured using an Envision plate reader. Each test compound was measured at 15 concentrations and in triplicates."}
{"smiles": "CNC(=O)NC", "outcome": "inactive"}
{"smiles": "Nc1cc(C(=O)O)ccc1Cl", "outcome": "inactive"}
{"smiles": "O=C(O)C(=O)Nc1cccc(-c2nn[nH]n2)c1", "outcome": "inactive"}
{"smiles": "COc1ccc(N=Nc2cc(C)c(N=Nc3ccc(S(=O)(=O)O)cc3)cc2OC)cc1", "outcome": "inactive"}
{"smiles": "C[C@H](CCC(=O)O)[C@H]1CC[C@H]2[C@@H]3[C@H](O)C[C@@H]4C[C@H](O)CC[C@]4(C)[C@H]3C[C@H](O)[C@]12C", "outcome": "inactive"}
{"smiles": "C=C[Si](C)(C)O[Si](C)(C)C=C", "outcome": "inactive"}
{"smiles": "CCCCOC(=O)C(C)OC(=O)CCC", "note": "(stereo not given)", "outcome": "inactive"}
{"smiles": "CC(C)(C)c1ccc(C=O)cc1", "outcome": "inactive"}
{"smiles": "COc1cc(C=O)ccc1OC(=O)C(C)C", "outcome": "inactive"}
{"smiles": "CCN(CCO)c1cccc(C)c1", "outcome": "inactive"}
{"smiles": "O=c1cc(O)c(Cl)c[nH]1", "outcome": "inactive"}
{"smiles": "CC(C)CCCC(C)CC=O", "note": "(stereo not given)", "outcome": "inactive"}
{"smiles": "CCCCCC1CCCC(=O)O1", "note": "(stereo not given)", "outcome": "inactive"}
{"smiles": "CC(C)c1ccccc1O", "outcome": "inactive"}
{"smiles": "CC(C)C(=O)c1ccccc1", "outcome": "inactive"}
{"smiles": "CCCCCCCCC(=O)OCC", "outcome": "inactive"}
{"smiles": "Cc1ccccc1C(=O)N1CC/C(=N\\OS(=O)(=O)O)c2ccc(Cl)cc21", "outcome": "inactive"}
{"smiles": "CCc1nccnc1C", "outcome": "inactive"}
{"smiles": "O=CN1CCOCC1", "outcome": "inactive"}
{"smiles": "O=C(O)Cc1cccc(-c2cc(CCCCCCc3ccc(O[C@H]4O[C@H](CO)[C@@H](O)[C@H](O)[C@@H]4O)c(-c4cccc(CC(=O)O)c4)c3)ccc2O[C@H]2O[C@H](CO)[C@@H](O)[C@H](O)[C@@H]2O)c1", "cAMP activity change": "-6.17% [at 0.349 µM]"}
{"smiles": "CCCCC[Si](OCC)(OCC)OCC", "outcome": "inactive"}
{"smiles": "OC[C@@H](O)[C@H](O)[C@@H](O)[C@@H](O)CO", "outcome": "inactive"}
{"smiles": "CC(=O)OC(C)(C)Cc1ccccc1", "outcome": "inactive"}
{"smiles": "CCCCCCCCCCCCCC(=O)OC", "outcome": "inactive"}
{"smiles": "C=CCOc1cc(Cl)ccc1C(=O)NCCN(CC)CC", "outcome": "inactive"}
{"smiles": "Nc1ccc(S(=O)(=O)Nc2ccccn2)cc1", "outcome": "inactive"}
{"smiles": "CCC(O)C(C)(C)C", "note": "(stereo not given)", "outcome": "inactive"}
{"smiles": "Cc1ccc2c(c1)c1c3n2CCNC3CCC1", "note": "(stereo not given)", "outcome": "inactive"}
{"smiles": "O=C(O)c1ccc(OCCN2CCCCC2)cc1", "outcome": "inactive"}
{"smiles": "CN[C@@H]1[C@@H](O)[C@@H](O[C@@H]2[C@H](O)[C@H](O[C@H]3OC(CN)=CC[C@H]3N)[C@@H](N)C[C@H]2N)OCC1(C)O", "note": "(stereo not given in full)", "outcome": "inactive"}
{"smiles": "CCOC(=O)CC#N", "outcome": "inactive"}
{"smiles": "Cc1nc2ccccc2c(=O)o1", "outcome": "inactive"}
{"smiles": "SCCSCCS", "outcome": "inactive"}
{"smiles": "CCCCC/C=C/CC(=O)OC", "outcome": "inactive"}
{"smiles": "NS(=O)(=O)c1cc2c(cc1Cl)NC(C(Cl)Cl)NS2(=O)=O", "note": "(stereo not given)", "outcome": "inactive"}
{"smiles": "CCCC(C)CC", "note": "(stereo not given)", "outcome": "inactive"}
{"smiles": "CCCCOC(=O)[C@@H](C)Oc1ccc(Oc2ccc(C(F)(F)F)cn2)cc1", "outcome": "inactive"}
{"smiles": "Cc1ccc(S(=O)(=O)NC(=O)NC2CCCCCCC2)cc1", "outcome": "inactive"}
{"smiles": "O=C(Oc1ccccc1C(=O)O)c1ccccc1O", "outcome": "inactive"}
{"smiles": "CN(C1CCCCC1)S(=O)(=O)c1ccccc1N", "outcome": "inactive"}
